# Source: PubChem BioAssay AID2104 (National Center for Advancing Translational Sciences (NCATS), 2010)
# Results filed as inconclusive are left out. The source made the active and inactive calls. Calls follow the shape of the full dose curve.
# Molecular target: Thyrotropin receptor (Homo sapiens) (UniProt P16473)
# Experiment: Secondary Concentration-Response Assay for Agonists of the Thyroid Stimulating Hormone Receptor: ELISA Activity Detection
# Details: HEK293-TSHR cells, cAMP ELISA luminescence, 1 h
# Excerpt: NIH Chemical Genomics Center [NCGC] NIH Molecular Libraries Screening Centers Network [MLSCN] MLSCN Grant: 1 X01 MH080680-01 PI Name: Dr. Marvin Gershengorn, NIH NCGC Assay Overview: Confirmation of Thyroid Stimulating Hormone Receptor Agonists TSH is an alpha/beta heterodimeric glycoprotein hormone secreted from the anterior pituitary gland which belongs to the glycoprotein hormone family. The actions of TSH are mediated by a seven-transmembrane receptor, which upon TSH binding couples preferentially to the G-alpha (s) protein (Gs), resulting in activation of adenylate cyclase and increase in cyclic adenosine 3', 5' monophosphate (cAMP). The TSH receptor (THSR) is mainly expressed in thyroid follicular cells and regulates their growth and function. Recombinant TSH is used to activate TSHR in patients with thyroid cancer receiving thyroid hormone suppression therapy and to screen for residual tumor after surgery, but it is expensive and must be administered intramuscularly. An orally active small molecule TSHR agonist would serve as an invaluable research tool for studying TSHR pharmacology and physiology, and would have multiple advantages in therapeutic settings. However, no selective small molecule agonist of the TSH receptor exists, and no small molecule screen for TSHR agonists has ever been reported. A confirmatory assay of putative TSHR agonists was conducted on a HEK 293 cell line stably expressing the TSHR, using an orthogonal detection technology to measure cAMP stimulation: an ELISA based cAMP competition assay using cAMP-Screen Direct System (Applied Biosystems, Foster City , CA).
# NCGC Assay Protocol Summary: HEK 293 cells expressing TSHR were cultured for 24 h before incubation for 1 h in serum-free DMEM containing 1 mM 3-isobutyl-1-methylxanthine (IBMX) (SIGMA) and small molecule ligands in a humidified 5% CO2 incubator at 37C. Following aspiration of the medium, cells were lysed using lysis buffer of the cAMP-Screen DirectTM System (Applied Biosystems). The cAMP content of the cell lysate was determined using the method described in the manufacturer#s protocol. An enzyme substrate with a luminescent enhancer generates glow light emission kinetics. Light signal intensity, which is inversely proportional to the cAMP level in the sample, is measured in a luminometer (Perkin Elmer, 1420 Multilabel, Victor 3) for 3 seconds/well 30 min after substrate addition. Potencies (i.e., EC50) of the ligands were obtained from dose-response curves by data analysis with GraphPad Prism 4 software for Windows.
# Thyrotropin receptor (Homo sapiens), sequence (P16473 whole entry, looked up): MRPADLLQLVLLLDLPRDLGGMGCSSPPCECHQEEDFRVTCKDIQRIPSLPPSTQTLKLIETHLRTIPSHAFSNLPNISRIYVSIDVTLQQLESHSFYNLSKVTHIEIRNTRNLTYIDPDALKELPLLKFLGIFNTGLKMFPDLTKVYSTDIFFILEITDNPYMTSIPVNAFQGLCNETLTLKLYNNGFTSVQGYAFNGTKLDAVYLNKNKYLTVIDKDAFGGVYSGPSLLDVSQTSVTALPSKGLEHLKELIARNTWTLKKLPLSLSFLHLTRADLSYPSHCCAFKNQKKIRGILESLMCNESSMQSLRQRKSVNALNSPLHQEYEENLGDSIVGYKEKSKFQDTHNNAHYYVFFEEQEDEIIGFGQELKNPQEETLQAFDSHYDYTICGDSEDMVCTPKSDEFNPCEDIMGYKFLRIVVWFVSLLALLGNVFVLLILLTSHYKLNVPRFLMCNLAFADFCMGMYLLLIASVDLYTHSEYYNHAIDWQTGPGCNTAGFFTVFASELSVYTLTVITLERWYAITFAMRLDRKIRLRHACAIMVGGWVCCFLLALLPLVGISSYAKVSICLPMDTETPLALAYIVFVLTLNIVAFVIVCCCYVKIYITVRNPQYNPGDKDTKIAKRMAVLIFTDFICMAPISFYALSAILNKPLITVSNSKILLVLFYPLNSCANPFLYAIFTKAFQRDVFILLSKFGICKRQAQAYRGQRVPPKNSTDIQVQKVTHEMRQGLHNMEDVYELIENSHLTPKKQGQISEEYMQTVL
SMILES,Potency,outcome
COc1ccc(C2Nc3ccc(O)cc3C(=O)N2Cc2ccccc2)cc1COc1ccc(NC(C)=O)cc1 (stereo unspecified),330 nM (active),–
COc1ccc(-c2nc3ccccc3c(=O)n2Cc2ccco2)cc1COc1ccc(NC(C)=O)cc1,930 nM (active),–
COc1ccc(C2Nc3cccc(O)c3C(=O)N2Cc2ccccc2)cc1COc1ccc(NC(C)=O)cc1 (stereo unspecified),90 nM (active),–
CCCCN1C(=O)c2ccccc2NC1c1ccc(OC)c(COc2ccc(NC(C)=O)cc2)c1 (stereo unspecified),830 nM (active),–
COc1ccc(C2Nc3ccccc3C(=O)N2Cc2ccccc2)cc1COc1ccc(C#N)cc1 (stereo unspecified),–,inactive
COc1ccc(C2Nc3cccc(O)c3C(=O)N2Cc2ccccc2)cc1CSc1ccc(NC(C)=O)cc1 (stereo unspecified),18 nM (active),–
COCc1cc(C2Nc3ccccc3C(=O)N2Cc2ccccc2)ccc1OC (stereo unspecified),–,inactive
COc1ccc(C2Nc3cccc(O)c3C(=O)N2Cc2ccccc2)cc1 (stereo unspecified),–,inactive
COc1ccc(C2Nc3ccccc3C(=O)N2CCCN(C)C)cc1COc1ccc(NC(C)=O)cc1 (stereo unspecified),–,inactive
COc1ccc(C2Nc3ccccc3C(=O)N2Cc2ccccc2)cc1COc1ccc(NC(C)=O)cc1 (stereo unspecified),290 nM (active),–
COc1ccc(C2Nc3ccccc3C(=O)N2CCc2ccccc2)cc1COc1ccc(NC(C)=O)cc1 (stereo unspecified),430 nM (active),–
COc1ccc(-c2nc3cccc(O)c3c(=O)n2Cc2ccccc2)cc1COc1ccc(NC(C)=O)cc1,550 nM (active),–
COc1ccc(-c2nc3ccccc3c(=O)n2Cc2ccccc2)cc1COc1ccc(NC(C)=O)cc1,960 nM (active),–
COc1ccc(C2Nc3ccccc3C(=O)N2Cc2ccco2)cc1COc1ccccc1 (stereo unspecified),–,inactive
COc1ccc(C2NC(=O)c3ccccc3N2)cc1COc1ccc(NC(C)=O)cc1 (stereo unspecified),–,inactive
COc1ccc(C2Nc3ccccc3C(=O)N2CCO)cc1COc1ccc(NC(C)=O)cc1 (stereo unspecified),–,inactive
O=C1c2ccccc2NC(c2ccccc2)N1Cc1ccco1 (stereo unspecified),–,inactive
COc1ccc(C2Nc3ccccc3C(=O)N2Cc2ccccc2)cc1CSc1ccc(NC(C)=O)cc1 (stereo unspecified),80 nM (active),–
COc1ccc(C2Nc3cccc(NS(C)(=O)=O)c3C(=O)N2Cc2ccccc2)cc1COc1ccc(NC(C)=O)cc1 (stereo unspecified),980 nM (active),–
COc1ccc(C2Nc3ccccc3C(=O)N2Cc2ccccc2)cc1COc1cccc(F)c1 (stereo unspecified),–,inactive
COc1ccc(C2Nc3cccc(F)c3C(=O)N2Cc2ccccc2)cc1COc1ccc(NC(C)=O)cc1 (stereo unspecified),280 nM (active),–
